Test [1] addresses Luciferin 4-monooxygenase (Photinus pyralis) (UniProt P08659). Kind of test: qHTS assay to identify small molecule inhibitors of firefly luciferase (AID 1224835). Also: nearly all actives have a fitted effect of over 25% in size. Summed up: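 Inhibition of purified Photinus luciferase is measured by luminescence. Substrate levels (D-luciferin, ATP) sit at their KM values. Each compound is tested in a concentration series.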
For orientation: Quantitative high-throughput screening tests each substance at several concentrations.

A short description of test [2]: qHTS assay to identify small molecule agonists of the constitutive androstane receptor (CAR) signaling pathway - cell viability counter screen (AID 1224836). Also: nearly all actives have a fitted effect of over 45% in size. The method in brief:
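Double-stable HepG2 hepatoma cells (hCAR plus CYP2B6-2.2kb) are treated for 23 h at 37 C with test compounds in 15-point concentration series. PK11195 at 0.75 uM final is co-added. Cell viability is quantified by CellTiter-Fluor.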

The nature of test [3]: qHTS assay to identify small molecule antagonists of the constitutive androstane receptor (CAR) signaling pathway - cell viability counter screen (AID 1224837). Also: nearly all actives have a fitted effect of over 45% in size. Summed up:
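Counter screen run in HepG2-CYP2B6-hCAR cells: 4 hr settle, compound titration (15 concentrations) with 50 nM CITCO, 23 hr at 37 C/5% CO2, CellTiter-Fluor fluorescence.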

For test [4], the target named is Nuclear receptor subfamily 1 group I member 3 (Homo sapiens) (UniProt Q14994). Kind of test: qHTS assay to identify small molecule agonists of the constitutive androstane receptor (CAR) signaling pathway (AID 1224839).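 Also: HepG2 cells stably carrying human CAR and a CYP2B6 luciferase reporter; nearly all actives have a fitted effect of over 15% in size.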 Summed up: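 Readout: firefly luciferase luminescence via ONE-Glo. System: HepG2 double-stable for hCAR and CYP2B6-2.2kb. Conditions: 15-point compound titration, PK11195 at 0.75 uM final, 24 h incubation.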
Sequence of Nuclear receptor subfamily 1 group I member 3 (Homo sapiens) (Q14994 whole entry, looked up): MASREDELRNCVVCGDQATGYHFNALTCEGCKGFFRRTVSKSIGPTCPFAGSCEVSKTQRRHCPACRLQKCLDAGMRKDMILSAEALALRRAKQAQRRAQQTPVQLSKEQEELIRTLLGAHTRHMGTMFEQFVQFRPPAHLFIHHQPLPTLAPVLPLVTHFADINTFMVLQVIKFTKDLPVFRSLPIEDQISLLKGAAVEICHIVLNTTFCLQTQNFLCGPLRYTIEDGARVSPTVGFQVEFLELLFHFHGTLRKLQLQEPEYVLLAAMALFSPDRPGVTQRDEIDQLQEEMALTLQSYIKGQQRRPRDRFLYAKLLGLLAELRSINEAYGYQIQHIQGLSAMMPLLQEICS

A short description of test [5]: qHTS assay to identify small molecule antagonists of the estrogen related receptor signaling pathway with the pleiotropic PPARgamma coactivator (PGC) from Tox21 10K library - cell viability counter screen (AID 1224840; active = well fitted cell-killing curve with a large enough effect in the repeat runs, not every such curve was filed as active; also: nearly all actives have a fitted effect of over 40% in size; also: potency is read from the fitted curve at half-maximal effect). Summed up:
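Following seeding of 2,000 PGC/ERR cells/well and 6 hours' incubation, test compounds were delivered in DMSO. The plates then sat 17.5 hours at 37 C before a fluorogenic live-cell protease reagent (CellTiter-Fluor) was read after 30 min.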

Test [6] is described as follows: qHTS assay to identify small molecule antagonists of the estrogen related receptor signaling pathway with the pleiotropic PPARgamma coactivator (PGC) from Tox21 10K library (AID 1224841; call rule not given here; also: actives are mostly falling curves and most rising ones were filed inactive; nearly all actives have a fitted effect of over 50% in size; also: potency is read from the fitted curve at half-maximal effect). The method in brief:
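qHTS antagonist format: PGC/ERR cells, 2k/well, compound in DMSO by pin transfer after 6 h attachment, 18 h treatment at 37 C, One-Glo luminescence read at 30 min.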

Test [7] in a line: qHTS assay to identify small molecule agonists of the estrogen related receptor signaling pathway with the pleiotropic PPARgamma coactivator (PGC) from Tox21 10K library (AID 1224842). Also: nearly all actives have a fitted effect of over 15% in size. Summed up: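 Luminescence from One-Glo (30 min, room temperature) measured after PGC/ERR cells had 18 h at 37 C with pinned compound (23 nL in DMSO). Cells had been seeded at 2,000 per well and pre-incubated 6 h.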

Test [8] is described as follows: qHTS assay to identify small molecule agonists of the hypoxia (HIF-1) signaling pathway - cell viability counter screen (AID 1224844; calls by dose curve; also: nearly all actives have a fitted effect of over 50% in size; also: potency is read from the fitted curve at half-maximal effect). The method in brief: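 Cells (HRE-bla ME-180, 2,000 per well) sat 5 hrs at 37C, got compound for 17 hrs, were read for CCF4-AM FRET, and were finally lysed with CellTiter-Glo for a 30 min room-temperature luminescence read.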
Test [9] is described as follows: qHTS assay to identify small molecule agonists of H2AX (AID 1224845; active = well fitted activation curve with a large enough effect in the signal ratio in the repeat runs, not every such curve was filed as active; the % refers to the signal ratio). Summed up: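 Phospho-H2AX Ser139 measured by HTRF (ex 320 nm; em 665 and 620 nm) after 24 hr antibody incubation. Compounds, 15 concentrations, 0.76% DMSO, were applied to CHO-K1 cells for 3hr at 37C before lysis.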
Test [10] can be described thus: qHTS assay to identify small molecule agonists of H2AX - cell viability counter screen (AID 1224847; calls by dose curve;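 also: wild-type CHO-K1 cells; top concentration of the series differs between compounds; nearly all actives have a fitted effect of over 30% in size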). The method in brief: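 For this counter screen, overnight-attached CHO-K1 cells received test compounds (15 concentrations, 0.76% DMSO final); 3 hr later at 37C, CellTiter-Glo reagent was added and luminescence recorded after 30 min at room temperature.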
Test [11] is described as follows: qHTS assay to identify small molecule antagonists of the estrogen related receptor (ERR) signaling pathway from Tox21 library (AID 1224848). Also: nearly all actives have a fitted effect of over 50% in size. Also: potency is read from the fitted curve at half-maximal effect. The method in brief:
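Reading was by luminescence 30 min after ONE-Glo addition. Before that, ERR cells at 2,000 per well had rested 6 h at 37 C/5% CO2 and then received pin-tooled compounds in DMSO for 18 h at 37 C.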

The nature of test [12]: qHTS assay to identify small molecule agonists of the estrogen related receptor (ERR) signaling pathway from Tox21 library (AID 1224849; calls by dose curve; also: nearly all actives have a fitted effect of over 15% in size). The settings on record: ERR reporter cell line, ONE-Glo luciferase, 18 h. The method in brief:
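Screening used an NTP-provided ERR luciferase cell line. Compounds in DMSO were added 6 h after seeding and left 18 h at 37 C before a 30 min ONE-Glo step and luminescence reading.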

Test [13] in a line: qHTS RealTime-Glo MT Cell Viability Assay in HepG2 cells - 24 hour (AID 1224867). Also: nearly all actives have a fitted effect of over 50% in size. Also: potency is read from the fitted curve at half-maximal effect. Summed up:
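Tox21 10K library screened in qHTS format on HepG2 cells carrying RealTime-Glo reagents. Compounds were added after a 5 h preincubation, and the luminescent signal from continuous culture was measured repeatedly during 40 h treatment.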

The nature of test [14]: qHTS RealTime-Glo MT Cell Viability Assay in HEK293 cells - 32 hour (AID 1224868). Also: nearly all actives have a fitted effect of over 50% in size. Also: potency is read from the fitted curve at half-maximal effect. The method in brief:
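Luminescence generated by NanoLuc from substrate produced by living HEK293 cells served as the viability signal. Each value reflects the reading at its stated time point during continuous 40 h compound exposure at 37 C.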

The nature of test [15]: A CellTox Green Cytotoxicity Assay to monitor cytotoxicity in HEK293 cells - 0 hour (AID 1224869). Also: nearly all actives have a fitted effect of over 50% in size. The method in brief:
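Fluorescence intensity, read at 0, 8, 16, 24, 32 and 40 h of compound treatment, reflected dye binding to DNA of dead HEK293 cells; compounds (23 nL, DMSO) were added 5 h after plating cells with reagent.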

Test [16] in a line: qHTS RealTime-Glo MT Cell Viability Assay in HepG2 cells - 40 hour (AID 1224870). Also: nearly all actives have a fitted effect of over 50% in size. Also: potency is read from the fitted curve at half-maximal effect. The method in brief:
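Real-time viability: cells seeded at 600 per well together with NanoLuc and cell-permeant prosubstrate, compounds added after 5 h incubation. Luminescence tracked at 0, 8, 16, 24, 32 and 40 h of exposure.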

Test [17] can be described thus: qHTS assay to identify small molecule antagonists of the estrogen related receptor (ERR) signaling pathway from Tox21 library - cell viability counter screen (AID 1224834). Also: nearly all actives have a fitted effect of over 30% in size. Also: potency is read from the fitted curve at half-maximal effect. Summed up: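 After 17.5 h of compound exposure at 37 C, ERR cells are incubated with CellTiter-Fluor for 30 min and fluorescence intensity serves as the viability measure.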
The target of test [18] is Thyrotropin receptor (Homo sapiens) (UniProt P16473). The test is described as follows: qHTS assay to identify small molecule agonists of the thyroid stimulating hormone receptor (TSHR) signaling pathway (AID 1224843; calls by dose curve; also: nearly all actives have a fitted effect of over 45% in size). Summed up:
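HEK293 cells stably bearing the thyrotropin receptor were plated at 800 cells/well and challenged with compound (30 min, RT). Accumulated cAMP was quantified via cAMP-d2 competing for cryptate-tagged antibody.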

Test [19] in a line: qHTS assay to identify small molecule agonists of the hypoxia (HIF-1) signaling pathway (AID 1224846; active = well fitted activation curve with a large enough effect in the signal ratio in the repeat runs, not every such curve was filed as active; the % refers to the signal ratio). Summed up:
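A low-serum medium (0.5% dialyzed FBS) holding 2,000 HRE-bla ME-180 cells per well is preincubated for 5 hrs, dosed with compounds by pintool, and kept a further 17 hrs at 37C, 5% CO2 before CCF4-AM FRET detection of beta-lactamase.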

Test [20] addresses Nuclear receptor subfamily 1 group I member 3 (Homo sapiens) (UniProt Q14994). The test is described as follows: qHTS assay to identify small molecule antagonists of the constitutive androstane receptor (CAR) signaling pathway (AID 1224838).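 Also: HepG2 cells stably expressing hCAR with CYP2B6 luciferase reporter stimulated by CITCO; nearly all actives have a fitted effect of over 40% in size.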 The method in brief: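 Cell line: HepG2 double-stable for hCAR and CYP2B6-2.2kb reporter. Agonist: CITCO, 50 nM final. Compounds: 15 concentrations, 24 h, 37 C. Detection: ONE-Glo luminescence.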

Several values for one entry are separate records, joined by “and”; a condition that tells them apart may be missing. Identical values can stand only once. Results filed as inconclusive are left out. Some structures have more than one record in an assay (separate samples or runs), and their calls can disagree. Activity calls are given as the source filed them. Unless noted, calls follow the shape of the dose curve; as a rule, active = well fitted curve in the direction sought with a large enough effect in the repeat runs; inconclusive = weak or mixed curves; inactive = no such curve, though single readings can be large; an effect the other way counts as inactive or inconclusive.
% is scaled to controls: 0 for no effect and ±100 for the full control effect.

Sequence of Thyrotropin receptor (Homo sapiens) (P16473 whole entry, looked up): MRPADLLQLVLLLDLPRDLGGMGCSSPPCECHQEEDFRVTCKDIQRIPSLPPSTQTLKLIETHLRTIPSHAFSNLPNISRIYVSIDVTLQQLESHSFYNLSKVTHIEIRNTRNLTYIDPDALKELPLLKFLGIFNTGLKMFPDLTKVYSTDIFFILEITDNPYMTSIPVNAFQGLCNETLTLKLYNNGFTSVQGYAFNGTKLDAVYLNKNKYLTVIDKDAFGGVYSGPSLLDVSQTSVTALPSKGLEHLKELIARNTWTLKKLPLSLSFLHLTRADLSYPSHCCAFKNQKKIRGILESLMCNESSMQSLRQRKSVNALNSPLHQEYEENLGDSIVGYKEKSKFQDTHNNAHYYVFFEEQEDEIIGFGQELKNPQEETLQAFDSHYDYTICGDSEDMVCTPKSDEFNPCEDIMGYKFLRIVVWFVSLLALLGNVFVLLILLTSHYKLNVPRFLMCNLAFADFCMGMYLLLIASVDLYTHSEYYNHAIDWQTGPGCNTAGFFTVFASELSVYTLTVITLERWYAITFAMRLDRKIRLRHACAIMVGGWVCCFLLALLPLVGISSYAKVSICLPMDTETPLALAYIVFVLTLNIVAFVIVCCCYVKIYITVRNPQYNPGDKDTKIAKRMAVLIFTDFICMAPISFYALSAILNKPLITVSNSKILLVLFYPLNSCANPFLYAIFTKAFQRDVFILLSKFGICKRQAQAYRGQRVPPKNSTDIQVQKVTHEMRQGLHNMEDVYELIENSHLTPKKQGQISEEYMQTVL
Sequence of Luciferin 4-monooxygenase (Photinus pyralis) (P08659 whole entry, looked up): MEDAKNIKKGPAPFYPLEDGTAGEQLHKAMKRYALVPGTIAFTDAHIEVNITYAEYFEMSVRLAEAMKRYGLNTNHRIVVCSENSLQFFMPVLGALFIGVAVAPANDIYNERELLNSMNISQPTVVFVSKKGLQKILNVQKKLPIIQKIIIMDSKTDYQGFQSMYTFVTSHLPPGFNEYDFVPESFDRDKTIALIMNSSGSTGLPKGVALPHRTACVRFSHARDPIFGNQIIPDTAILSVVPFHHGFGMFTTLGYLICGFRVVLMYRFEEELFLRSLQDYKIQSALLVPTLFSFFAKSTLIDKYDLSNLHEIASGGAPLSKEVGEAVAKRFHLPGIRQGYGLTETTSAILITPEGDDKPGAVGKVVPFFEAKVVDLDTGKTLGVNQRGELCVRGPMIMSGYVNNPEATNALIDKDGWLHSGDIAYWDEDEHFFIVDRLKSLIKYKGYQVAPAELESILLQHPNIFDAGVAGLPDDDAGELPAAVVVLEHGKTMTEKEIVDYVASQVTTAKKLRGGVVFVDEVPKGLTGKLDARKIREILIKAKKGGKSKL

As to `O=C(C1CCCCC1)N1CC(=O)N2CCc3ccccc3C2C1` (stereo not given), the Potency result in test [1], in test [2], in test [3], in test [4], in test [5] and in test [6] was “inactive” throughout. The Potency entry in [7], in test [8], in [11], in test [13], in test [14] and in test [16] was “inactive” throughout. For the same molecule, the outcome in test [9], in test [10] and in [15] was inactive. For the same molecule, the activity change, positive = activation in test [12] (at 42.5 µM (top of the series)) is -13.9% (inactive); in test [12] (at 92.4 µM (top of the series)), -22.9% (inactive) and -18.8% (inactive).

Turning to `CCCNC(=O)NS(=O)(=O)c1ccc(Cl)cc1`, the Potency entry in test [17], in test [1], in test [3], in test [5], in [8] and in [13] was “inactive” throughout. For the same molecule, the Potency result in [14] and in test [16] was “inactive” in each case. The result in test [18], in [9], in test [19], in test [10] and in test [15] was inactive.

As to `COc1c2occc2cc2ccc(=O)oc12`, the Potency entry in test [17], in test [2], in test [3], in test [5], in [8] and in test [13] was “inactive” in each case. Further, the Potency result in test [16] is “inactive”. For the same molecule, the call in [18], in test [9], in test [10] and in test [15] was inactive. In [14], the Potency result was “inactive and 21.9 µM (active)”.

For `NS(=O)(=O)c1cc(C(=O)O)c(NCc2ccco2)cc1Cl`, the Potency entry in [17], in test [1], in [3], in [5], in test [6] and in test [7] was “inactive” in each case. For the same molecule, the Potency result in [8], in test [11], in test [13], in test [14] and in test [16] was “inactive” in each case. Further, the molecule was classed as inactive in test [18], in test [9], in test [19], in [10] and in test [15].

For the molecule `NC(N)=O`, the Potency result in test [17], in test [1], in [3], in test [20], in [4] and in test [5] was “inactive” each time. The Potency entry in test [8], in [13], in test [14] and in [16] was “inactive” each time. For the same molecule, the molecule was called inactive in test [18], in test [9], in [19], in [10] and in [15].

In the case of `O=C(O)c1cccnc1`, the Potency result in [17], in [2], in [3], in test [20], in [4] and in test [5] was “inactive” each time. Besides, the Potency entry in [8], in test [13], in test [14] and in test [16] was “inactive” throughout. Moreover, the molecule was classed as inactive in test [18], in test [9], in [19], in [10] and in [15].

With `CC(O)CN(CCN(CC(C)O)CC(C)O)CC(C)O` (stereo not given), the Potency entry in [17], in test [1], in test [3], in test [20], in test [4] and in [5] was “inactive” in each case. In addition, the Potency entry in test [8], in test [13], in [14] and in [16] was “inactive” throughout. Also, the result in test [18], in [9], in test [10] and in test [15] was inactive.

In the case of `c1ccc2[nH]ccc2c1`, the Potency in [17] is 26.9 µM (active) and inactive; in test [5], 8.49 µM (active) and inactive; in test [6], 2.69 µM (active) and inactive; in test [8], 17.1 µM (active) and inactive; in [11], 2.39 µM (active) and inactive; in test [13], 6.07 µM (active) and inactive. Also, the Potency in test [14] is 2.15 µM (active) and inactive; in test [16], 3.41 µM (active) and inactive. In addition, the Potency entry in test [1] and in [7] was “inactive” in each case. In addition, the outcome in [18], in test [9], in [19], in test [10] and in [15] was inactive. Also, the activity change, positive = activation was 11.1% (inactive) in [12] (at 42.5 µM (top of the series)); -76.8% (inactive) and 0.106% (inactive) in test [12] (at 92.4 µM (top of the series)).

Turning to `Cc1ccc(O)cc1`, the Potency entry in [17], in test [1], in test [5], in test [8], in [13] and in test [14] was “inactive” throughout. The Potency result in [16] was “inactive”. Also, the call in test [18], in test [9], in test [10] and in test [15] was inactive.

These data come from PubChem BioAssay (Tox21).
